# High-throughput results as filed in PubChem BioAssay.
# This is a sample that favours compounds with a hit; in the whole collection about 7.3% have one here.
# KinaseGlo FLuc: blocks Kinase-Glo luciferase, a counter-screen artifact. AID 1379. Kinase-Glo luciferase, ATP luminescence, 8 min. Potency, µM (series often up to 38.3 µM), for the others: top-dose activity change, negative = inhibition, actives largely listed as inhibitors. Q27757. 200,000 compounds, 0.28% hits; note: % is set by controls: 0 for no effect and ±100 for the full control effect; nearly all actives have a fitted effect of over 60% in size
#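 Inhibition of Kinase-Glo luciferase light generation was assessed at 10 uM ATP in pH 7.2 imidazole buffer, with luminescence measured after eight minutes at ambient temperature.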
# ELG1 genotoxic: inducers of genotoxicity in HEK293T ELG1-luciferase cells. HEK293T ELG1-luciferase reporter, luminescence, 16 h. Potency, µM (highest dose often 46 µM), for inactives: top-dose activity change, positive = activation, hits mostly activators. 330,000 compounds, 1.3% hits; note: % of control where 0% means no effect; nearly all actives have a fitted effect of over 60% in size
#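 HEK293T cells expressing luciferase-tagged ELG1 were exposed to compound or DMSO vehicle for 16 hr at 37 °C and 5% CO2. Luciferase activity was then measured with ONE-Glo after 30 min at room temperature.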
# FLuc modulator: counter-screen for miR-21 project: firefly luciferase inhibitors or activators. P08659. purified FLuc, Km substrates, luminescence inhibition. Potency, µM (highest dose often 57.5 µM), for inactives: at the highest dose activity change, negative = inhibition, hits mostly inhibitors. 360,000 compounds, 6.9% hits;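 note: plate controls were vehicle for no effect and reference inhibitor for full effect; nearly all actives have a fitted effect of over 55% in size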
# Target sequence (P08659 whole entry, looked up): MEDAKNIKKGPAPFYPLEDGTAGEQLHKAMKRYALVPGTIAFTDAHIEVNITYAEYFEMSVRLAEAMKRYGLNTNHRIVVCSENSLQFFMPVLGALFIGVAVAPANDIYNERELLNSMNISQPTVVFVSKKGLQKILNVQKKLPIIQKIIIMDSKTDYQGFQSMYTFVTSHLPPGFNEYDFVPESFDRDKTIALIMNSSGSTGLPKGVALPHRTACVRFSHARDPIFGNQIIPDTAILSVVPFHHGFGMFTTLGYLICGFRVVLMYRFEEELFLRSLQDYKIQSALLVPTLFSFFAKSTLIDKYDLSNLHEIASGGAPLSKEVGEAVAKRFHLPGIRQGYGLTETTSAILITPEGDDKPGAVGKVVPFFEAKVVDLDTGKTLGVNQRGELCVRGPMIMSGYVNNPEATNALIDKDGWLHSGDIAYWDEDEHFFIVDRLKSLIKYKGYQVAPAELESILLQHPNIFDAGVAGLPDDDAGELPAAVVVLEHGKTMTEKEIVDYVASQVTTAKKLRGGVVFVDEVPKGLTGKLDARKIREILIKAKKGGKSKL
#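 Purified P. pyralis luciferase (10nM final) with 10uM D-luciferin and 10uM ATP (Km levels) in 50mM Tris acetate pH 7.5, 10mM Mg acetate, 0.01% Tween-20, 0.05% BSA; qHTS 6-point titration, ~60 µM downward; luminescence read.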
# Rab9 promoter act: Rab9 promoter activation. Huh7 Rab9 promoter-luciferase reporter, luminescence, 24 h. Potency, µM (titrated, usually from 9.22 µM), for the others: at the highest dose activation, negative = inhibition, hits mostly activators. 320,000 compounds, 2.8% hits. AID 485297; note: % of control where 0% means no effect; nearly all actives have a fitted effect of over 60% in size
#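 Cell-based reporter: Huh7 stable for Rab9 promoter-driven luciferase, plated in reduced-serum medium with 10% FBS at 1500 cells/well, compound-treated 24 h at 37 °C, luminescence read after 10 min reagent.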
# SMN2 splice enh: SMN2 splice variant enhancement; Potency, µM (doses to about 46.1 µM), for the others: top-dose activity change, positive = activation, hits mostly activators; HEK293 SMN2-luciferase splicing reporter, luminescence, 30-36 h; 210,000 compounds, 2.8% hits; note: % of control where 0% means no effect; nearly all actives have a fitted effect of over 55% in size
#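 qHTS luciferase splicing reporter: luminescence rises when SMN2 exon 7 is included in transfected HEK293 cells. Compound exposure lasted 30-36 h at 37C, with 4.5 mM final sodium butyrate as control, followed by a ONE-Glo read.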
# NPC1 promoter act: NPC1 promoter activation; Huh7 NPC1 promoter luciferase reporter, 24 h; Potency, µM (doses to about 9.22 µM), for the others: at the highest dose activation, most hits filed as activators; 320,000 compounds, 2.4% hits; AID 485313; note: % of control where 0% means no effect; nearly all actives have a fitted effect of over 60% in size
#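 Luminescence from an NPC1 promoter-driven luciferase reporter in stably transfected Huh7 cells was measured after 24 h compound treatment at 37 °C, followed by 10 min ambient incubation with luciferase detection reagent.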
# Active calls of the source: *; ? = inconclusive; . = no result shown. Calls come from the whole dose curve; as a rule, active = well fitted curve in the direction sought with a large enough effect; inconclusive = small, poorly fitted or top-dose-only effect, or another doubt; inactive = no such curve, though single readings can be large; an effect the other way counts as inactive or inconclusive. Potency is the fitted concentration of half-maximal effect.
SMILES,KinaseGlo FLuc,ELG1 genotoxic,FLuc modulator,Rab9 promoter act,SMN2 splice enh,NPC1 promoter act
Oc1ccc(-c2csc(Nc3ncccn3)n2)cc1O,-1%,?,8.5µM*,-2%,?,22%
CC(C)S(=O)(=O)c1csc(C(=O)NN)c1Cl,.,-1%,-8%,-6%,.,1%
CCOC(=O)c1ccc(N2CCN(c3cccc(OC)c3)CC2)c(NC(=O)Nc2ccc(OCC)cc2)c1,.,.,-1%,.,.,.
Cc1cccc([N+](=O)[O-])c1NC(=O)COC(=O)C1CCCO1 (centres undefined),.,-2%,.,2%,.,-2%
CCOc1ccc(C(=O)CCCC(=O)c2ccc(OCC)cc2)cc1,.,?,6.7µM*,19%,.,?
O=c1c(-c2ccc(O)cc2)coc2cc(O)ccc12,-7%,.,.,10µM*,13µM*,9.2µM*
O=c1cc(CO)occ1OCc1cccc(C(F)(F)F)c1,-3%,1%,0%,3%,-7%,14%
N#Cc1c(-n2ncnc2-c2ccc(Br)cc2)sc2c1CCCCC2,.,.,1.2µM*,.,6%,.
COc1ccc(/C=C(\C#N)c2cc(OC)c(OC)cc2[N+](=O)[O-])cc1,.,3%,9.5µM*,-5%,.,2%
COc1ccccc1N=Nc1c(C)[nH][nH]c1=O,.,4%,?,1%,.,-2%
CCNC(=O)COC(=O)c1cc(C)n(-c2ccccc2)c1C,-2%,?,?,?,18%,17%
CCOC(=O)CSc1nnc(C2CCCCC2)n1C,2%,1%,7%,-4%,-12%,-2%
Cc1cc2oc(=O)cc(CN3CCN(S(=O)(=O)c4cccs4)CC3)c2cc1C,-2%,-8%,3%,1%,-50%,0%
Cc1cc(-c2ccccc2)nc(N2CCC(C(=O)NCc3ccccc3Cl)CC2)n1,3%,?,-15%,14%,28µM*,22%
O=C1CCN(Cc2ccccc2)CCN1CCOc1ccccc1,.,14%,24µM*,3.5µM*,.,?
O=C(COC(=O)c1ccc(Br)o1)Nc1ncc([N+](=O)[O-])s1,.,4%,17µM*,22%,.,17%
Nc1ccc2nc(-c3ccccn3)[nH]c2c1,11µM*,11%,13µM*,?,16µM*,?
COc1ccccc1-c1n[nH]c(=S)n1N,.,1%,-4%,-2%,.,0%
Fc1ccc(CSc2nnc(-c3ccncc3)o2)cc1,1%,-21%,-2%,2%,-30%,14%
O=C(/C=C/c1ccccc1[N+](=O)[O-])OCC(=O)c1ccccc1,-1%,8%,24µM*,1%,7%,0%
C=CCOC(=O)c1ccc(N2CCN(c3ccccc3)CC2)nc1,.,4%,17µM*,21%,.,23%
CCc1ccc(/C=N/NC(=O)c2ccccn2)cc1,.,?,0.48µM*,0.13µM*,.,0.45µM*
CC(=O)N1CCN(C(=O)c2cc3ccccc3o2)CC1,.,7%,1%,-2%,.,-3%
CC(C)(C)n1cnc2cc(NCc3ccc(Br)cc3)ccc21,.,?,6.7µM*,2µM*,.,3.5µM*
CC1(C)Cc2nc3sc(C(=O)NCCCO)c(N)c3cc2CS1,-1%,?,15µM*,3.2µM*,14µM*,?
COc1ccc(-c2nc(CSCC(=O)N3CCN(c4ccccc4F)CC3)c(C)o2)cc1,.,.,-18%,.,-65%,.
Cc1cc(=O)oc2cc(NC(=O)c3cc(F)ccc3F)ccc12,.,?,3%,2.5µM*,.,?
